Test results from PubChem BioAssay AID1159580 (chemical genetic matrix, 2015).
Several values for one entry are separate records, joined by “and”; a condition that tells them apart may be missing. Identical values can stand only once. Hit rate of the full screen: of about 5,500 compounds, about 2,000 (36%) were called active. About 18% were inconclusive and are not listed. Rule as the data show it: active = normalized growth mostly below about 0.91 (no sharp cut-off); inconclusive = no clear call, values can overlap the other calls; inactive = mostly above about 0.92. This is one part of the list.

Assay: chemical genetic growth profiling, strain panel (AID 1159580);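 also: tested at 20 µM; growth read once vehicle control cultures reached saturation at 30 °C; 1 = growth at the plate median or of vehicle wells; lower values mean less growth of the strain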
Conditions: growth OD

Measured: normalized growth

CCN(CC)CCNC(=O)c1cc(Cl)c(N)cc1OC
inactive: S. cerevisiae deletion strains, locus YJR075W, strain HOC1, active compounds read low 0.998 | S. cerevisiae deletion strains, locus YKL009W, strain mrt4, active compounds read low 1.01 | S. cerevisiae deletion strains, locus YKL068W, active compounds read low 1.01 | S. cerevisiae deletion strains, locus YKL085W, strain MDH1 (second series), active compounds read low 1 | S. cerevisiae deletion strains, locus YKL085W, strain MDH1, active compounds read low 1 | S. cerevisiae deletion strains, locus YKL160W, strain elf1, active compounds read low 0.97 | S. cerevisiae deletion strains, locus YKL190W, strain CNB1, active compounds read low 1.02 | S. cerevisiae deletion strains, locus YKR001C, strain vps1, active compounds read low 1 | S. cerevisiae deletion strains, locus YKR026C, strain gcn3, active compounds read low 0.996 | S. cerevisiae deletion strains, locus YKR091W, strain srl3, active compounds read low 0.972 | S. cerevisiae deletion strains, locus YLL001W, strain dnm1, active compounds read low 0.921 | S. cerevisiae deletion strains, locus YLL026W, active compounds read low 0.977 | S. cerevisiae deletion strains, locus YLL041C, strain sdh2, active compounds read low 0.991 | S. cerevisiae deletion strains, locus YLR027C, strain aat2, active compounds read low 0.983 | S. cerevisiae deletion strains, locus YLR039C, strain RIC1, active compounds read low 0.996 | S. cerevisiae deletion strains, locus YLR058C, strain SHM2, active compounds read low 1.01 | S. cerevisiae deletion strains, locus YLR102C, strain apc9, active compounds read low 0.992 | S. cerevisiae deletion strains, locus YLR113W, strain HOG1, active compounds read low 1.06 | S. cerevisiae deletion strains, locus YLR221C, strain rsa3, active compounds read low 0.961 | S. cerevisiae deletion strains, locus YLR258W, strain gsy2, active compounds read low 0.997 | S. cerevisiae deletion strains, locus YLR262C, strain YPT6 (second series), active compounds read low 0.977 | S. cerevisiae deletion strains, locus YLR262C, strain YPT6, active compounds read low 1.05 | S. cerevisiae deletion strains, locus YLR268W, strain sec22, active compounds read low 0.963 | S. cerevisiae deletion strains, locus YLR320W, strain mms22, active compounds read low 0.962 | S. cerevisiae deletion strains, locus YLR330W, strain CHS5, active compounds read low 1 | S. cerevisiae deletion strains, locus YLR342W, strain FKS1 (second series), active compounds read low 0.995 | S. cerevisiae deletion strains, locus YLR342W, strain FKS1, active compounds read low 0.983 | S. cerevisiae deletion strains, locus YLR357W, strain rsc2, active compounds read low 0.965 | S. cerevisiae deletion strains, locus YLR370C, strain arc18, active compounds read low 0.973 | S. cerevisiae deletion strains, locus YLR371W, strain rom2, active compounds read low 0.995 | S. cerevisiae deletion strains, locus YLR384C, strain iki3, active compounds read low 0.976 | S. cerevisiae deletion strains, locus YLR418C, strain cdc73, active compounds read low 0.976 | S. cerevisiae deletion strains, locus YML016C, strain PPZ1, active compounds read low 1.01 | S. cerevisiae deletion strains, locus YML032C, strain rad52, active compounds read low 0.987 | S. cerevisiae deletion strains, locus YML120C, strain ndi1, active compounds read low 0.945 | S. cerevisiae deletion strains, locus YML124C, strain tub3, active compounds read low 1 | S. cerevisiae deletion strains, locus YMR058W, strain fet3, active compounds read low 0.983 | S. cerevisiae deletion strains, locus YMR078C, strain ctf18, active compounds read low 0.994 | S. cerevisiae deletion strains, locus YMR125W, strain sto1, active compounds read low 0.951 | S. cerevisiae deletion strains, locus YMR129W, active compounds read low 0.995 | S. cerevisiae deletion strains, locus YMR205C, strain PFK2, active compounds read low 0.954 | S. cerevisiae deletion strains, locus YMR223W, strain ubp8, active compounds read low 0.997 | S. cerevisiae deletion strains, locus YMR231W, strain pep5, active compounds read low 0.992 | S. cerevisiae deletion strains, locus YMR263W, strain SAP30, active compounds read low 1.01 and 1 | S. cerevisiae deletion strains, locus YMR307W, strain GAS1, active compounds read low 1.01 | S. cerevisiae deletion strains, locus YNL067W, strain RPL9B, active compounds read low 1 | S. cerevisiae deletion strains, locus YNL071W, strain lat1, active compounds read low 0.984 | S. cerevisiae deletion strains, locus YNL128W, strain TEP1, active compounds read low 1.03 | S. cerevisiae deletion strains, locus YNL153C, strain GIM3, active compounds read low 0.996 and 0.998 | S. cerevisiae deletion strains, locus YNL175C, strain NOP13, active compounds read low 1 | S. cerevisiae deletion strains, locus YNL183C, strain NPR1, active compounds read low 0.991 | S. cerevisiae deletion strains, locus YNL197C, strain WHI3, active compounds read low 1.02 | S. cerevisiae deletion strains, locus YNL209W, strain ssb2, active compounds read low 0.974 | S. cerevisiae deletion strains, locus YNL224C, strain SQS1, active compounds read low 1.01 | S. cerevisiae deletion strains, locus YNL233W, strain BNI4, active compounds read low 1 | S. cerevisiae deletion strains, locus YNL248C, strain rpa49, active compounds read low 0.983 | S. cerevisiae deletion strains, locus YNL250W, strain rad50, active compounds read low 0.992 | S. cerevisiae deletion strains, locus YNL271C, strain bni1, active compounds read low 1 | S. cerevisiae deletion strains, locus YNL298W, strain CLA4, active compounds read low 1 | S. cerevisiae deletion strains, locus YNL307C, strain MCK1, active compounds read low 0.992 | S. cerevisiae deletion strains, locus YNL322C, strain KRE1 (second series), active compounds read low 0.973 | S. cerevisiae deletion strains, locus YNL322C, strain KRE1, active compounds read low 1.01 | S. cerevisiae deletion strains, locus YNR049C, strain mso1, active compounds read low 0.962 | S. cerevisiae deletion strains, locus YNR052C, strain pop2, active compounds read low 1.01 | S. cerevisiae deletion strains, locus YOL006C, strain TOP1, active compounds read low 1.03 | S. cerevisiae deletion strains, locus YOL012C, strain htz1 1.1 | S. cerevisiae deletion strains, locus YOL147C, strain pex11, active compounds read low 0.995 | S. cerevisiae deletion strains, locus YOR001W, strain rrp6, active compounds read low 1 | S. cerevisiae deletion strains, locus YOR061W, strain CKA2, active compounds read low 1 | S. cerevisiae deletion strains, locus YOR069W, strain VPS5, active compounds read low 1.01 | S. cerevisiae deletion strains, locus YOR070C, strain gyp1, active compounds read low 0.992 | S. cerevisiae deletion strains, locus YOR080W, strain dia2, active compounds read low 0.987 | S. cerevisiae deletion strains, locus YOR083W, strain WHI5 (second series), active compounds read low 0.999 | S. cerevisiae deletion strains, locus YOR083W, strain WHI5, active compounds read low 0.964 | S. cerevisiae deletion strains, locus YOR106W, strain vam3, active compounds read low 0.932 | S. cerevisiae deletion strains, locus YOR136W, strain idh2, active compounds read low 0.994 | S. cerevisiae deletion strains, locus YOR144C, strain elg1, active compounds read low 1 | S. cerevisiae deletion strains, locus YOR184W, strain ser1, active compounds read low 0.986 | S. cerevisiae deletion strains, locus YOR231W, strain MKK1, active compounds read low 1.05 | S. cerevisiae deletion strains, locus YOR265W, strain rbl2, active compounds read low 0.993 | S. cerevisiae deletion strains, locus YOR270C, strain vph1, active compounds read low 0.947 | S. cerevisiae deletion strains, locus YOR290C, strain snf2, active compounds read low 0.909 | S. cerevisiae deletion strains, locus YOR316C, strain cot1, active compounds read low 0.991 | S. cerevisiae deletion strains, locus YPL051W, strain arl3, active compounds read low 0.998 | S. cerevisiae deletion strains, locus YPL055C, strain LGE1, active compounds read low 1.02 and 1 | S. cerevisiae deletion strains, locus YPL078C, strain atp4, active compounds read low 0.975 | S. cerevisiae deletion strains, locus YPL106C, strain sse1, active compounds read low 0.971 | S. cerevisiae deletion strains, locus YPL240C, strain hsp82, active compounds read low 0.98 | S. cerevisiae deletion strains, locus YPL241C, strain CIN2, active compounds read low 1.01 | S. cerevisiae deletion strains, locus YPL256C, strain CLN2, active compounds read low 1.13 | S. cerevisiae deletion strains, locus YPR119W, strain clb2, active compounds read low 0.987 | S. cerevisiae deletion strains, locus YPR141C, strain kar3, active compounds read low 0.993 | S. cerevisiae deletion strains, locus YPR163C, strain tif3, active compounds read low 0.99 | S. cerevisiae deletion strains, locus YPR167C, strain met16, active compounds read low 0.992 | S. cerevisiae deletion strains, strain wtn01, active compounds read low 0.982 | S. cerevisiae strains, strain wild type, active compounds read low 1.01
